Bioassay records (PubChem BioAssay)
TDP1 cell noCPT = qHTS for Inhibitors of human tyrosyl-DNA phosphodiesterase 1 (TDP1): qHTS in cells in absence of CPT. Potency, µM (highest dose often 46.2 µM), inactives show at the top dose activity change, negative = growth inhibition, most hits filed as inhibitors. 15% of 420,000 active. AID 686978, 2013. DT40 Tdp1-/- hTDP1 cells, no CPT, ATP luminescence, 48 h; further: on the % scale 0 is the no-effect control and ±100 the full control effect; nearly all actives have a fitted effect of over 55% in size
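A cellular qHTS used chicken DT40 cells lacking endogenous Tdp1 but carrying stably transfected human TDP1. Compounds were applied without camptothecin, and cell growth kinetics were judged by ATP-dependent luminescence after ≥48 hr.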
ATXN2 expr inh = Primary qHTS for Inhibitors of ATXN expression | 0.72% of 360,000 active | Potency, µM (doses to about 57 µM), inactives show at the highest dose activity change, negative = inhibition, actives largely listed as inhibitors | HEK-293 ATXN2-luciferase reporter, luminescence, 24 h; further: on the % scale 0 is the no-effect control and ±100 the full control effect; nearly all actives have a fitted effect of over 55% in size
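ATXN2-luciferase reporter cells (luciferase flanked by upstream and downstream ATXN2 gene portions) were treated 24 h at 37 °C with compounds at up to 57 uM. SteadyGlo luminescence gave expression; GF-AFC fluorescence gave viability.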
TDP1 cell CPT = qHTS for Inhibitors of human tyrosyl-DNA phosphodiesterase 1 (TDP1): qHTS in cells in presence of CPT | chicken DT40 Tdp1-/-;hTDP1 cells + 20 nM CPT, ATP luminescence, 48 h | Potency, µM (highest dose often 46.2 µM), for the others: at the top dose activity change, negative = growth inhibition, hits mostly inhibitors | 12% of 420,000 active | AID 686979, 2013; further: on the % scale 0 is the no-effect control and ±100 the full control effect; nearly all actives have a fitted effect of over 55% in size
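Chicken DT40 Tdp1-/- cells stably complemented with human TDP1 were seeded at 400 cells/well in medium containing 20 nM camptothecin, exposed to pin-transferred compounds, and grown at 37 °C for at least 48 hr. Viability was read as ATP luminescence.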
HepG2 viability = qHTS for Inhibitors of TGF-b: Cytotox Counterscreen; HepG2 CAGA-GFP viability, ATP luminescence, 18 h; Potency, µM (series often up to 46.1 µM), without a hit: at the highest dose activity change, negative = cytotoxicity, actives largely listed as cytotoxic; 0.76% of 410,000 active; AID 588856, 2011
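CellTiter-Glo luminescence gave cytotoxicity after 18 hours at 37 degrees C. The cells were HepG2 CAGA-GFP in 1% FBS DMEM, stimulated with 500 pg/mL TGF-beta after compound addition. %Activity was normalised to no-cell wells (complete cell-killing) and DMSO (no toxicity), and curves were fitted and classified.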
TGFb SMAD3 inh = qHTS for Inhibitors of TGF-b; HepG2 CAGA-GFP TGF-b/SMAD3 reporter, GFP fluorescence, 18 h; TGF-beta stimulated, 500 pg/mL final; Potency, µM (titrated, usually from 46.1 µM), for inactives: at the top dose activity, negative = inhibition, hits mostly inhibitors; 1.2% of 410,000 active; further: on the % scale 0 is the no-effect control and ±100 the full control effect; nearly all actives have a fitted effect of over 65% in size
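Read-out: total well GFP (ex488/em500-530) summed from mean per-cell fluorescence. Cells: HEPG2 CAGA-GFP, 1% FBS DMEM, 18 h at 37 degrees C with 500 pg/mL final TGF-beta. Unstimulated wells served as the full-inhibition control; stimulated DMSO wells = 0%.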
S2 tox = Viability Counterscreen for Primary qHTS for Inhibitors of ATXN expression; Potency, µM (titrated, usually from 56.7 µM), most hits filed as cytotoxic; 0.49% of 400,000 active; S2 cells (HEK-293 line with an ATXN2-luciferase reporter) viability, CellTiter-Fluor protease fluorescence, 24 h; AID 651635, 2014; further: nearly all actives have a fitted effect of over 40% in size
Active calls of the source: *; i = inactive; ? = inconclusive; / = no result given; [ ] = remark or other dose. Rows were chosen to be rich in hits. Some 17% of all compounds tested hit in one or more screens of this group. The call rests on the fitted dose curve; in most records, active means well fitted curve in the direction sought with a large enough effect; inconclusive means small, poorly fitted or top-dose-only effect, or another doubt; inactive means no such curve, though single readings can be large; an effect the other way counts as inactive or inconclusive. Potency means the concentration at half of the fitted maximal effect.

SMILES	TDP1 cell noCPT	ATXN2 expr inh	TDP1 cell CPT	HepG2 viability	TGFb SMAD3 inh	S2 tox
Nc1ccccc1OCCOc1ccccc1N	-2.3%	29.5%	4.6%	-6.9%	-20.9%	i
C1CCC(C23CC4CC(CC(C4)C2)C3)NC1 (stereo not given)	-22.7%	1.6%	-8.8%	1.3%	11.7%	i
Cc1cc(F)ccc1NC(=O)c1ccc(NS(=O)(=O)c2cccs2)cc1	?	/	-6.1%	-30.5%	0.0%	i
O=C(NCC(c1cccnc1)N1CCN(c2ccccc2F)CC1)C1CCCCC1 (stereo not given)	10.3µM*	-12.3%	?	-6.1%	?	i
CCC(C)CCN1C(N(C)C)=NC[C@@H]1Cc1ccccc1 (stereo not given in full)	?	0.0%	11.6µM*	-11.7%	2.9%	i
COc1cccc(-c2nc(-c3ccc(NC(=O)c4ccncc4)cc3)no2)c1	10.3µM*	/	9.2µM*	1.7%	0.1%	/
OC(Cc1cccc(Br)c1)c1ncc(-c2cccc(C(F)(F)F)c2)[nH]1 (stereo not given)	16.4µM*	?	?	-109.2%	?	?
Cc1ccc(S(=O)(=O)N2CCCC2C(=O)OCc2ccco2)cc1 (stereo not given)	20.6µM*	2.0%	14.6µM*	-0.4%	-9.0%	i
Cc1cc(NC(=O)C2CCCC2)n(-c2nc3ccccc3[nH]2)n1	?	-33.3%	17.8µM*	-22.7%	-1.2%	i
O=S1(=O)CCOC[C@H](c2ccccc2)N1Cc1ccc(F)cc1	11.2µM*	/	?	-15.3%	-22.5%	/
CCc1c(C)nc(SCC(=O)N2CCCCC2C)[nH]c1=O (stereo not given)	-12.1%	/	-1.1%	1.6%	-10.6%	i
CCCN1C(=O)C(O)(CC(=O)c2ccc(C(C)C)cc2)c2ccccc21 (stereo not given)	?	/	?	-25.6%	/	/
Cc1cc(Nc2nnnn2-c2ccccc2)n(-c2ccccc2)n1	-15.7%	-12.2%	?	-6.5%	-20.2%	i
CCc1sc(N(C(=O)Cc2ccccc2)c2ccccc2F)nc1-c1ccc(C)cc1	16.4µM*	/	?	-4.1%	10.4%	i
Nc1cc(N)c(OCC(F)(F)F)cc1OCC(F)(F)F	9.2µM*	1.1%	2.59µM*	-66.8%	?	i
COc1ccc(Nc2nc(N)nc(CCl)n2)cc1	?	/	23.1µM*	-48.9%	-0.2%	?
N#Cc1c(N)nc2c(c1-c1ccc(F)cc1)c(=O)nc1sccn12	2.59µM*	-1.2%	6.4%	-4.3%	8.3%	i
COc1ccc(-c2csc3ncnc(N4CCN(S(=O)(=O)c5ccc(C)cc5)CC4)c23)cc1	14.6µM*	-13.8%	?	8.7%	1.6%	i
COc1ccc(/C=C2\SC(=S)N(CCC(=O)N3CCCCC3CCO)C2=O)cc1 (stereo not given)	?	-17.1%	?	-47.9%	-7.1%	i
O=C(CCNC(=O)c1ccc(Br)cc1)Nc1nc2ccccc2[nH]1	-15.2%	2.8%	-9.3%	0.3%	27.6%	i
CC(C)C(c1nnnn1Cc1ccc(F)cc1)N1CCN(C(=O)c2ccco2)CC1 (stereo not given)	16.4µM*	6.1%	?	-5.8%	0.0%	?
Cc1ccc(OCC(=O)N/N=C\c2cn(C)c3ccccc23)c([N+](=O)[O-])c1	14.6µM*	0.9%	?	-45.4%	-0.5%	i
COCCN(C(=O)c1ccco1)C(C(=O)NC1CCCC1)c1cccs1 (stereo not given)	-20.5%	-5.8%	-25.3%	-41.9%	3.3%	i
O=C(Nc1ccc2c(c1)OCO2)C(=O)c1c[nH]c2ccccc12	-8.0%	/	-9.3%	-19.1%	4.6%	?
CNC1(c2nnnn2-c2ccccc2C)CCOC(C)(C)C1 (stereo not given)	?	-3.9%	?	-8.1%	3.9%	i
SMILES	TDP1 cell noCPT	ATXN2 expr inh	TDP1 cell CPT	HepG2 viability	TGFb SMAD3 inh	S2 tox
COc1ccc2ccccc2c1-c1sc(Nc2ccccc2)n[n+]1-c1ccc(F)cc1	13µM*	28.2µM*	20.6µM*	11.2µM*	?	28.2µM*
Cc1cccc(-c2cc(C(=O)Nc3c(C)n(C)n(-c4ccccc4)c3=O)c3ccccc3n2)c1	14.6µM*	-2.8%	25.9µM*	-27.0%	-5.9%	i
CN1CCN(c2ccc(S(=O)(=O)N3CCCCC3)cc2NC(=O)COc2ccc(F)cc2)CC1	?	-11.9%	?	15.1%	15.4%	i
CCOc1ccccc1NC(=O)C1=C(C)Nc2ncnn2C1c1ccc(C)o1 (stereo not given)	-1.3%	2.7%	-0.3%	-17.0%	1.6%	i
Cc1cc(-c2ccccc2)nc(N/N=C/c2ccccc2)n1	23.1µM*	?	20.6µM*	-45.9%	?	i
COc1ccc(/C=N/Nc2nnc(C)n2N)cc1OC	-20.7%	-8.0%	-28.5%	-114.3%	-50.1%	i
CCN(CC)S(=O)(=O)c1ccc(N2CCOCC2)c(NC(=O)Cc2cccc3ccccc23)c1	16.4µM*	-7.7%	?	3.4%	-26.6%	i
COCCNc1c(-c2cc3ccc(C)c(C)c3[nH]c2=O)nc2ccccn12	18.4µM*	46.2%	?	-0.3%	0.4%	i
COc1ccc(Nc2nc(N3CCOCC3)nc(N3CCOCC3)n2)cc1	?	/	-23.2%	-9.3%	5.3%	i
N/C(=N\OC(=O)c1cccs1)c1cccc([N+](=O)[O-])c1	-17.9%	83.2%	-3.6%	-12.4%	-4.9%	i
